Data published in PubChem BioAssay (EPA / NIEHS).
The source made the active and inactive calls. Rule for the calls: active = hit-call score of the fitted dose curve at least 0.9, where 1 is the maximum; inactive = score below 0.9.

Experiments:
[1] = read-out: Collagen I, COL1A1 (gene 1277); experiment: BSK_MyoF_CollagenI: BioMAP Diversity Plus: MyoF Assay for Collagen I Biomarker Activity (AID 2284238); details: primary human lung fibroblasts
How it was run: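 Measured by ELISA: Collagen I from human lung fibroblasts 24 h after compound addition, analysed for signal gain with DMSO as baseline; overt toxicity read from SRB staining of parallel cultures at the same time.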

[2] = read-out: Collagen III, COL3A1 (gene 1281); experiment: BSK_MyoF_CollagenIII: BioMAP Diversity Plus: MyoF Assay for Collagen III Biomarker Activity (AID 2284239); details: primary human lung fibroblasts
How it was run: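 Multiplexed cell assay in lung fibroblasts, harvested at 24 h post-dose. Collagen III detected by ELISA, with positive-direction fitting relative to DMSO vehicle.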

[3] = read-out: Interleukin 2 (IL2), IL2 (gene 3558); experiment: BSK_BT_xIL2: BioMAP Diversity Plus: BT Assay for Interleukin 2 (IL2) Biomarker Activity (AID 2284245); details: primary human B cells with PBMC
How it was run: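 B cell + PBMC co-culture (human primary), compound added, 24 h incubation; secreted IL-2 measured multiplexed on Luminex xMAP; gain-of-signal fit vs DMSO.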

[4] = read-out: Basic fibroblast growth factor (bFGF), FGF2 (gene 2247); experiment: BSK_MyoF_bFGF: BioMAP Diversity Plus: MyoF Assay for Basic fibroblast growth factor (bFGF) Biomarker Activity (AID 2284246); details: primary human lung fibroblasts
How it was run: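 ELISA-measured bFGF level serves as the read-out, taken 24 h after chemical dosing of human lung fibroblasts. Values represent signal gain over the DMSO negative control.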

[5] = read-out: Collagen IV, COL4A1 (gene 1282); experiment: BSK_MyoF_CollagenIV: BioMAP Diversity Plus: MyoF Assay for Collagen IV Biomarker Activity (AID 2284247); details: primary human lung fibroblasts
How it was run: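 Steps: dose human lung fibroblasts; culture 24 h; quantify Collagen IV by ELISA; fit increase versus DMSO control. Parallel SRB total-protein staining (0.1% SRB after 10% TCA fixation, 560 nm) tracks overt cytotoxicity.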

[6] = read-out: Plasminogen activator inhibitor-1 (PAI1), SERPINE1 (gene 5054); experiment: BSK_MyoF_PAI1: BioMAP Diversity Plus: MyoF Assay for Plasminogen activator inhibitor-1 (PAI1) Biomarker Activity (AID 2284256); details: primary human lung fibroblasts
How it was run: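 In this multiplexed primary-cell system, fibroblasts from human lung received compound for 24 h before ELISA detection of PAI-1; overt toxicity was checked by SRB (0.1%, TCA-fixed, 560 nm) in parallel wells.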

[7] = read-out: Interleukin-8 (IL8), CXCL8 (gene 3576); experiment: BSK_MyoF_IL8: BioMAP Diversity Plus: MyoF Assay for Interleukin-8 (IL8) Biomarker Activity (AID 2284261); details: primary human lung fibroblasts
How it was run: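 DMSO-normalised, upward-fitted IL-8 ELISA signal; human lung fibroblasts, 24 h chemical treatment.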

[8] = read-out: Decorin, DCN (gene 1634); experiment: BSK_MyoF_Decorin: BioMAP Diversity Plus: MyoF Assay for Decorin Biomarker Activity (AID 2284265); details: primary human lung fibroblasts
How it was run: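 In this multiplexed fibroblast system, secreted or surface decorin is detected by ELISA one day after dosing, with increases scored against the DMSO vehicle.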

[9] = BSK_MyoF_SRB: Viability Assessment in the BioMAP Diversity Plus: MyoF Assay (AID 2284267); details: primary human lung fibroblasts;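 note: total protein by SRB absorbance in parallel cultures as cytotoxicity measure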
How it was run: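 Read-out is SRB absorbance at 560 nm, reflecting total protein in parallel lung fibroblast cultures harvested 24 h after compound addition. Cells were TCA-fixed (10%) and stained with 0.1% SRB; activity is referenced to DMSO.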

[10] = read-out: Matrix Metallopeptidase 1 (MMP1), MMP1 (gene 4312); experiment: BSK_MyoF_MMP1: BioMAP Diversity Plus: MyoF Assay for Matrix Metallopeptidase 1 (MMP1) Biomarker Activity (AID 2284268); details: primary human lung fibroblasts
How it was run: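 Fibroblasts from human lung receive compound for 24 h before ELISA quantitation of MMP1. DMSO serves as baseline, and the endpoint is fitted for signal gain.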

[11] = read-out: TIMP metallopeptidase inhibitor 1 (TIMP1), TIMP1 (gene 7076); experiment: BSK_MyoF_TIMP1: BioMAP Diversity Plus: MyoF Assay for TIMP metallopeptidase inhibitor 1 (TIMP1) Biomarker Activity (AID 2284269); details: primary human lung fibroblasts
How it was run: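 ELISA quantified TIMP-1 levels after 24 h dosing of primary human lung fibroblasts, with DMSO as baseline. Parallel SRB total protein staining (0.1% SRB after TCA fixation, 560 nm) flagged overt cytotoxicity.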

[12] = read-out: Monokine induced gamma interferon (MIG), CXCL9 (gene 4283); experiment: BSK_KF3CT_MIG: BioMAP Diversity Plus: KF3CT Assay for Monokine induced gamma interferon (MIG) Biomarker Activity (AID 2284248); details: primary human keratinocytes with fibroblasts
How it was run: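 MIG in dosed human skin co-cultures was measured by ELISA at 24 h, relative to DMSO.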

[13] = read-out: Collagen I, COL1A1 (gene 1277); experiment: BSK_hDFCGF_CollagenI: BioMAP Diversity Plus: hDFCGF Assay for Collagen I Biomarker Activity (AID 2284250); details: primary human foreskin fibroblasts
How it was run: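 Human skin primary fibroblasts dosed with test chemical, harvested at 24 h, Collagen I quantified by ELISA; parallel SRB staining (0.1% SRB after 10% TCA fixation, 560 nm) tracked cytotoxicity.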

[14] = read-out: Interferon-inducible T-cell alpha chemoattractant (ITAC), CXCL11 (gene 6373); experiment: BSK_hDFCGF_ITAC: BioMAP Diversity Plus: hDFCGF Assay for Interferon-inducible T-cell alpha chemoattractant (ITAC) Biomarker Activity (AID 2284251); details: primary human foreskin fibroblasts
How it was run: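 ELISA readout of I-TAC after 24 h chemical exposure; human dermal foreskin fibroblast primary cells. Positive-direction fitting vs DMSO baseline. Parallel SRB total-protein staining (0.1% SRB after 10% TCA fixation, 560 nm) flags cytotoxicity.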

[15] = read-out: Interleukin-8 (IL8), CXCL8 (gene 3576); experiment: BSK_KF3CT_IL8: BioMAP Diversity Plus: KF3CT Assay for Interleukin-8 (IL8) Biomarker Activity (AID 2284254); details: primary human keratinocytes with fibroblasts
How it was run: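 Using parallel SRB-stained cultures to flag overt toxicity, the study quantified IL-8 by ELISA in human keratinocyte–foreskin fibroblast co-cultures 24 h after dosing, with DMSO as negative control and baseline.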

[16] = read-out: Intercellular Adhesion Molecule 1 (ICAM1), ICAM1 (gene 3383); experiment: BSK_BE3C_ICAM1: BioMAP Diversity Plus: BE3C Assay for Intercellular Adhesion Molecule 1 (ICAM1) Biomarker Activity (AID 2284278); details: primary human bronchial epithelial cells;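 note: cell-surface ICAM-1 protein level quantified by ELISA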
How it was run: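 Human primary bronchial epithelial cultures; compound added; 24 h incubation; cell-surface ICAM-1 measured by ELISA; signal increase fitted relative to DMSO negative control.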

[17] = read-out: Interferon-inducible T-cell alpha chemoattractant (ITAC), CXCL11 (gene 6373); experiment: BSK_BE3C_ITAC: BioMAP Diversity Plus: BE3C Assay for Interferon-inducible T-cell alpha chemoattractant (ITAC) Biomarker Activity (AID 2284279); details: primary human bronchial epithelial cells
How it was run: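 ELISA for I-TAC in primary human bronchial epithelial cultures 24 h post-treatment, fitted relative to DMSO baseline in positive direction. Cytotoxicity checked in parallel cultures by sulforhodamine B protein staining.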

[18] = read-out: Epidermal growth factor receptor (EGFR), EGFR (gene 1956); experiment: BSK_BE3C_EGFR: BioMAP Diversity Plus: BE3C Assay for Epidermal growth factor receptor (EGFR) Biomarker Activity (AID 2284281); details: primary human bronchial epithelial cells
How it was run: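 Primary human lung bronchial epithelial cells; compound, 24 h; EGFR measured by ELISA; positive-direction fit vs DMSO baseline.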

Measured: AC50

CCCCC/C=C/C=C/C=O
inactive: [7] | [10]
active: [1] 32.4 µM | [2] 32.2 µM | [3] 31.4 µM | [4] 36.8 µM | [5] 10.5 µM | [6] 29.4 µM | [8] 20 µM | [9] 32 µM | [11] 34.2 µM

O=P(c1ccccc1)(c1ccccc1)c1ccccc1
inactive: [1] | [2] | [3] | [4] | [5] | [6] | [7] | [8] | [9] | [10] | [11]

CC(C)c1ccc(C(C)C)cc1
inactive: [1] | [2] | [3] | [4] | [5] | [6] | [7] | [8] | [9] | [10] | [11]

C=C[Si](OCC)(OCC)OCC
inactive: [1] | [2] | [3] | [4] | [5] | [6] | [7] | [8] | [9] | [10] | [11]

OC[C@H]1O[C@H](O[C@]2(CCl)O[C@H](CCl)[C@@H](O)[C@@H]2O)[C@H](O)[C@@H](O)[C@H]1Cl
inactive: [12] | [13] | [14] | [15] | [16] | [17] | [18]

CCCCCCCCC=O
inactive: [1] | [2] | [3] | [4] | [5] | [6] | [7] | [8] | [9] | [10] | [11]

CC(=O)/C=C/C1=C(C)CCCC1(C)C
inactive: [1] | [2] | [3] | [4] | [5] | [6] | [7] | [8] | [9] | [10] | [11]

OC1OC[C@@H](O)[C@H](O)[C@H]1O (some centres not stated)
inactive: [12] | [13] | [14] | [15] | [16] | [17] | [18]

O=C=NC1CCC(CC2CCC(N=C=O)CC2)CC1 (configuration not stated)
inactive: [1] | [2] | [3] | [4] | [5] | [6] | [7] | [8] | [9] | [10] | [11]

c1ccc2sc(SN(C3CCCCC3)C3CCCCC3)nc2c1
active: [10] 6.26 µM
inactive: [1] | [2] | [3] | [4] | [5] | [6] | [7] | [8] | [9] | [11]

C=CCOC(=O)CCC1CCCCC1
inactive: [12] | [13] | [14] | [15] | [16] | [17] | [18]

C[C@H]1C[C@@H]2[C@H]([C@@H](O)C[C@@]3(C)[C@H]2CC[C@]3(O)C(=O)CO)[C@@]2(C)C=CC(=O)C=C12
inactive: [12] | [13] | [14] | [15] | [16] | [17] | [18]

CCCCCCCCCC=O
inactive: [1] | [2] | [3] | [4] | [7] | [8] | [9] | [10] | [11]
active: [5] 7.8 µM | [6] 0.016 µM
